# Source: PubChem BioAssay (NCATS)
# Results filed as inconclusive are left out. Values without a mark were called inactive. Calls come from the whole dose curve; as a rule, active = well fitted curve in the direction sought with a large enough effect; inconclusive = small, poorly fitted or top-dose-only effect, or another doubt; inactive = no such curve, though single readings can be large; an effect the other way counts as inactive or inconclusive.
# Experiment: qHTS of pediatric cancer cell lines to identify multiple opportunities for drug repurposing: Primary screen for DAOY cells (AID 1347090);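 note: plate controls were DMSO for no effect and bortezomib for full effect; nearly all actives have a fitted effect of over 55% in size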
# Settings: DAOY medulloblastoma viability, CellTiter-Glo luminescence, 48 h; series mostly up to 46 µM; activity change, negative = cytotoxic: at the top concentration
# Outline: (§1)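 Cell viability, CellTiter-Glo luminescence; 500-1,000 cells/well, 8- or 11-point titration, 48 h compound exposure at 37 degrees C, 5% CO2. Controls: DMSO neutral, bortezomib 2.3 µM final as positive.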
row,Compound,"activity change, negative = cytotoxic"
1,C[C@]12C=CC(=O)C=C1[C@@H](F)C[C@@H]1[C@@H]2[C@@H](O)C[C@@]2(C)[C@H]1CC[C@]2(O)C(=O)CO,-1.7%
2,NC(CS)C(=O)O (stereo not drawn),0.212%
3,CN1C(CCl)Nc2cc(Cl)c(S(N)(=O)=O)cc2S1(=O)=O (stereo not drawn),3.11%
4,COc1cc2c(cc1OC)[C@@H]1CC(=O)[C@@H](CC(C)C)CN1CC2,0.821%
5,CC1(C)O[C@@H]2C[C@H]3[C@@H]4C[C@H](F)C5=CC(=O)C=C[C@]5(C)[C@H]4[C@@H](O)C[C@]3(C)[C@]2(C(=O)CO)O1,-15.7%
6,CCCCC1=NC2(CCCC2)C(=O)N1Cc1ccc(-c2ccccc2-c2nn[nH]n2)cc1,6.02%
7,COc1cc(OC)cc(OC)c1,-2.52%
8,CC(=O)OCC(=O)[C@@]1(O)[C@H](C)C[C@H]2[C@@H]3CCC4=CC(=O)C=C[C@]4(C)[C@@]3(F)[C@@H](O)C[C@@]21C,0.62%
9,CCCCc1nc(Cl)c(CO)n1Cc1ccc(-c2ccccc2-c2nn[nH]n2)cc1,8.1%
10,C[C@@H](CN(C)C)CN1c2ccccc2Sc2ccccc21,-11.3%
11,Cc1ccnc(NS(=O)(=O)c2ccc(N)cc2)n1,8.58%
12,CC(O)C(=O)O (stereo not drawn),3%
13,Nc1ccc(/C=C/c2ccc(N)cc2S(=O)(=O)O)c(S(=O)(=O)O)c1,10% [at 0.597 µM]
14,COc1ccc(C2C(=O)c3ccccc3C2=O)cc1,13.6%
15,CCN(CC)C(=O)/C(C#N)=C/c1cc(O)c(O)c([N+](=O)[O-])c1,-20.1%
16,Cc1cc2c(cc1CC(=O)c1sccc1S(=O)(=O)Nc1onc(C)c1Cl)OCO2,9.2%
17,CC(Cc1cccc(C(F)(F)F)c1)NCCOC(=O)c1ccccc1 (stereo not drawn),2.11%
18,CCN(CC)C(=O)N1CCN(C)CC1,2.6%
19,NCCC(O)(P(=O)(O)O)P(=O)(O)O,-0.823%
20,CN1CCN(CCCN2c3ccccc3Sc3ccc(S(=O)(=O)N(C)C)cc32)CC1,-5.45%

# Experiment: qHTS of pediatric cancer cell lines to identify multiple opportunities for drug repurposing: Primary screen for SJ-GBM2 cells (AID 1347091);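 note: plate controls were DMSO neutral control for no effect and bortezomib for full effect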
# Settings: SJ-GBM2 viability, CellTiter-Glo luminescence, 48 h; series mostly up to 46 µM; activity change, negative = cytotoxic: at the top concentration
# Outline: as §1
row,Compound,"activity change, negative = cytotoxic"
1,CC(C)N=C(N)/N=C(\N)Nc1ccc(Cl)cc1,3.04%
2,Nc1ccc(C(=O)O)cc1,25.3%
3,CCCCOc1ccc(OCCCN2CCOCC2)cc1,-12.3%
4,Cc1ccc(Nc2c(F)cccc2Cl)c(CC(=O)O)c1,37.4%
5,Oc1cc(O)c2c(c1)O[C@H](c1ccc(O)c(O)c1)[C@H](O)C2,13.6%
6,NC[C@H]1O[C@H](O[C@H]2[C@H](O[C@@H]3O[C@H](CO)[C@@H](O)[C@H]3O)C(O)[C@H](N)C[C@@H]2N)[C@H](N)[C@@H](O)[C@@H]1O (stereo partly drawn),15.5% [at 9.22 µM]
7,COc1cc(/C=C/C(=O)O[C@H]2CC[C@]34C[C@]35CC[C@]3(C)[C@@H]([C@H](C)CCC=C(C)C)CC[C@@]3(C)[C@@H]5CC[C@H]4C2(C)C)ccc1O,19.3%
8,CC1(C)O[C@@H]2C[C@H]3[C@@H]4CCC5=CC(=O)CC[C@]5(C)[C@@]4(F)[C@@H](O)C[C@]3(C)[C@]2(C(=O)CCl)O1,0.219%
9,CNC(=O)CN(CCN(CCN(CC(=O)[O-])CC(=O)NC)CC(=O)[O-])CC(=O)[O-].O.[Gd+3],7.89%
10,Cc1c(N(C)CS(=O)(=O)O)c(=O)n(-c2ccccc2)n1C,19.1%
11,CCOc1ccc(NC(=O)CC(C)O)cc1 (stereo not drawn),7.68%
12,C/C=C/c1ccc(OC)cc1,27.4%
13,OC[C@H]1O[C@H](O[C@]2(CCl)O[C@H](CCl)[C@@H](O)[C@@H]2O)[C@H](O)[C@@H](O)[C@H]1Cl,16.4%
14,CCN(CC)CCNC(=O)COc1ccc(Cl)cc1,12.6%
15,Cc1cc(N)c2cc(NC(=O)Nc3ccc4nc(C)cc(N)c4c3)ccc2n1,50.3%
16,C[C@]12C=CC(=O)C=C1[C@@H](F)C[C@@H]1[C@@H]2[C@@H](O)C[C@@]2(C)[C@H]1CC[C@]2(O)C(=O)CO,3.6%
17,NC(CS)C(=O)O (stereo not drawn),12.7%
18,CN1C(CCl)Nc2cc(Cl)c(S(N)(=O)=O)cc2S1(=O)=O (stereo not drawn),9.01%
19,COc1cc2c(cc1OC)[C@@H]1CC(=O)[C@@H](CC(C)C)CN1CC2,26.4%
20,CC1(C)O[C@@H]2C[C@H]3[C@@H]4C[C@H](F)C5=CC(=O)C=C[C@]5(C)[C@H]4[C@@H](O)C[C@]3(C)[C@]2(C(=O)CO)O1,-1.32%
21,CCCCC1=NC2(CCCC2)C(=O)N1Cc1ccc(-c2ccccc2-c2nn[nH]n2)cc1,22.5%
22,COc1cc(OC)cc(OC)c1,19.7%
23,CC(=O)OCC(=O)[C@@]1(O)[C@H](C)C[C@H]2[C@@H]3CCC4=CC(=O)C=C[C@]4(C)[C@@]3(F)[C@@H](O)C[C@@]21C,7.83%
